# Tau fluor counter – counter-screen for tau fibril formation inhibitors; tau K18 P301L Alexa594 fluorescence, heparin fibrillization; hit rate 0.93% among 280,000; Potency, µM (titrated, usually from 57.7 µM), for the others: at the top dose activity change, negative = decrease; AID 1463; further: nearly all actives have a fitted effect of over 55% in size
#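 Human tau K18 P301L (15 uM unlabeled, 0.24 uM Alexa 594-labeled) in 100 mM sodium acetate pH 7 with 20 uM heparin, 6 hr at 37 C. ThT 30 uM added, 1 hr ambient; Alexa 594 FP and total fluorescence read at 555/632 nm.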
# ALDH1A1 block – ALDH1A1 (human) enzyme inhibition | Purified ALDH1A1, NADH fluorescence, propionaldehyde substrate | Potency, µM (series often up to 75.3 µM), without a hit: top-dose activity, negative = inhibition, usual class: inhibitors | hit rate 7.3% among 220,000 | AID 1030; active means well fitted inhibition curve with a large enough effect, not every such curve was filed as active; inconclusive means small, poorly fitted or top-dose-only effect, or another doubt; inactive means no such curve, though single readings can be large or run the other way;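 further: plate controls were no enzyme wells and a reference inhibitor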
# Target sequence (P00352 whole entry, looked up): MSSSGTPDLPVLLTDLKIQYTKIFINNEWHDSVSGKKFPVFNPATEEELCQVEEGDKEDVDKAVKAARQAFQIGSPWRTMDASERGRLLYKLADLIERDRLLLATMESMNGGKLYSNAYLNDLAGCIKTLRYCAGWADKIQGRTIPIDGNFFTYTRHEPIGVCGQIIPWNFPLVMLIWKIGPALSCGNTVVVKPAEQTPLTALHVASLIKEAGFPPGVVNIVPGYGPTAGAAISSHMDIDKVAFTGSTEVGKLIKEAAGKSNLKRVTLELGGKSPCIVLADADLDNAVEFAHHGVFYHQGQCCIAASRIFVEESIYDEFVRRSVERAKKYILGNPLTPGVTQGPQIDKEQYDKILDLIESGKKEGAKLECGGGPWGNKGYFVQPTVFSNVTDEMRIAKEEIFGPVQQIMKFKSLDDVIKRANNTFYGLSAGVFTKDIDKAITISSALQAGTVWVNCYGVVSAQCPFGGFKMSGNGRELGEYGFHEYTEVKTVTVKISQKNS
# Tau ThT inhib – inhibitors of human tau fibril formation, thioflavin T binding. hit rate 2.1% among 270,000. Potency, µM (highest dose often 57.4 µM), inactives show at the highest dose activity, negative = inhibition, usual class: inhibitors. recombinant tau K18 P301L (four-repeat tau fragment), heparin-induced fibrillization, ThT fluorescence; further: nearly all actives have a fitted effect of over 55% in size
# Target sequence (P10636 561-689 P618L limits assumed): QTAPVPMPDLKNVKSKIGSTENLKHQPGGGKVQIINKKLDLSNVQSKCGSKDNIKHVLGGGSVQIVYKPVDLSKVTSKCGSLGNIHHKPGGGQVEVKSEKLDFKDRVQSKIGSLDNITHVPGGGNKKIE
#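 Aggregation was driven by heparin (20 uM final) acting on recombinant tau […] bearing P301L in 100 mM sodium acetate pH 7; fibrils were detected with Thioflavin T.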
# JMJD2E inh – blocks human JMJD2E demethylase activity | B2RXH2 | AID 2147 | JMJD2E catalytic domain, FDH-coupled NADH fluorescence (FDH is formaldehyde dehydrogenase) | hit rate 1.6% among 230,000 | Potency, µM (titrated, usually from 57.1 µM), inactives show top-dose activity change, negative = inhibition, hits mostly inhibitors; active means well fitted inhibition curve with a large enough effect, not every such curve was filed as active; inconclusive means small, poorly fitted or top-dose-only effect, or another doubt; inactive means no such curve, though single readings can be large or run the other way;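 further: 0% = wells with enzyme and -100% = buffer wells without enzyme; nearly all actives have a fitted effect of over 50% in size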
# Tau FP inhib – tau fibrillization inhibition (FP) | P10636 | K18 P301L tau heparin fibrillization, Alexa594 FP, 6 h | Potency, µM (top dose mostly 57.7 µM), without a hit: top-dose activity, negative = inhibition, hits mostly inhibitors | hit rate 0.39% among 280,000 | AID 1468; further: nearly all actives have a fitted effect of over 55% in size
#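 FP of Alexa 594-tau after heparin (20 uM) induction. Substrate: human K18 P301L, 15 uM unlabeled, 0.24 uM labeled. Buffer 100 mM sodium acetate pH 7. 6 hr, 37 C.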
# HPGD block – blocks human HPGD enzyme activity; P15428; AID 894; purified HPGD, NADH fluorescence kinetic, PGE2 substrate; hit rate 4.3% among 150,000; Potency, µM, for inactives: top-dose activity change, negative = inhibition, hits mostly inhibitors; active means well fitted inhibition curve with a large enough effect, not every such curve was filed as active; inconclusive means small, poorly fitted or top-dose-only effect, or another doubt; inactive means no such curve, though single readings can be large or run the other way
#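 NADH formation kinetics: reaction with 30 uM PGE2 and 1 mM NAD+ (final), 20 nM enzyme, Tris-HCl pH 8 with Tween 20, after 15 min compound preincubation at room temperature. Fluorescence change, last versus first of five reads.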
# An asterisk follows results filed as active; u = inconclusive; x = not tested or not shown; [ ] = dose if it differs, or a comment. Most compounds without a hit are left out; they make up all but 9.9% or so of the library. Unless noted, the call rests on the fitted dose curve; in most records, active means well fitted curve in the direction sought with a large enough effect; inconclusive means small, poorly fitted or top-dose-only effect, or another doubt; inactive means no such curve, though single readings can be large; an effect the other way counts as inactive or inconclusive. Unless noted, on the % scale 0 is the no-effect control and ±100 the full control effect; potency means the concentration at half of the fitted maximal effect.
SMILES,Tau fluor counter,ALDH1A1 block,Tau ThT inhib,JMJD2E inh,Tau FP inhib,HPGD block
CCCC(=O)NC(c1ccccc1OC)c1ccc2cccnc2c1O (stereo unspecified),-11%,0%,-10%,32µM*,14%,x
CCC1CCCCN1C(=O)CSc1nnc(CNC(=O)COc2ccc(Cl)cc2)o1 (stereo unspecified),2%,7.1µM*,4%,0%,1%,-11%
Cc1cccc(N(Cc2cc3ccccc3[nH]c2=O)S(=O)(=O)c2ccccc2)c1,-28%,u,-12%,u,u,-20%
CN(CCc1ccc(Cl)c(Cl)c1)CC(O)COc1ccc(NS(C)(=O)=O)cc1 (stereo unspecified),3%,-4%,1%,x,-4%,x
Fc1ccc(-c2[nH]ncc2CN2CCN(c3ccc(F)cc3)CC2)cc1,u,1%,-17%,-5%,-5%,x
C=CCc1cc(/C=C2/NC(=O)NC2=O)cc(OCC)c1O,-23%,-7%,-13%,-14%,9%,x
CC1CCC(C(=O)NC(C(=O)OCC(=O)c2ccc(Br)cc2)C(C)C)CC1 (stereo unspecified),-1%,x,5%,x,-3%,x
Cc1[nH]c(=S)c(C#N)c(-c2ccco2)c1C(=O)N(C)C,-3%,28µM*,-16%,u,-4%,x
CCOC(=O)N1CCc2c(sc3c2C(=O)NC(c2ccccc2)N3)C1 (stereo unspecified),-28%,u,28µM*,u,u,u
CC(C)NC(=O)CC(c1ccccc1)c1cc(Br)ccc1O (stereo unspecified),-20%,2%,-9%,0%,2%,25µM*
COc1ccc(CSc2nc3ccncc3n2Cc2nc(-c3ccc(OC)c(OC)c3)oc2C)cc1,-14%,x,u,x,5%,x
O=C(NC(O)C(=O)c1cccs1)c1cccnc1 (stereo unspecified),-5%,10µM*,-10%,-3%,-1%,-18%
O=C(CN1CCCCCCC1)N/N=C/c1ccccc1F,-3%,u,2%,-9%,-6%,32µM*
CCC/C(=N/NC(=O)c1cccc(Cl)c1)c1ccccc1,-9%,u,u,4%,-2%,-13%
O=C(NC(=S)Nc1cc(S(=O)(=O)N2CCOCC2)ccc1O)c1ccco1,-4%,25µM*,-6%,5%,-1%,x
O=C(NCC(c1ccc2c(c1)OCO2)N1CCOCC1)c1c(F)cccc1F (stereo unspecified),-8%,x,-6%,x,-2%,x
O=C(NC(=S)Nc1ccc(N2CCOCC2)cc1)c1ccccc1,u,u,u,-7%,5%,x
CCCCCCN1C=CC(=C2C(=O)c3ccccc3C2=O)C=C1,2%,3%,8%,-6%,7%,x
Cc1cc(-n2c(C)cc(C(=O)CCl)c2C)no1,6%,1µM*,-15%,7%,8%,x
CCn1c(=O)cc(OCC(=O)Nc2ccc(OC)c(OC)c2)c2ccccc21,-22%,16µM*,-12%,-6%,-3%,x
CC(=O)Nc1ccc(S(=O)(=O)Nc2nc3ccccc3nc2N2CCCC2)cc1,-11%,11µM*,-6%,-21%,-5%,-21%
CCOC(=O)c1nnc2c(-c3ccc(F)cc3)c(C)nn2c1N,2%,x,u,x,-1%,x
O=C(O)/C=C\C(=O)Nc1ccccc1C(=O)N1CCN(c2ccc(Cl)cc2)CC1,-10%,4%,-16%,-23%,-3%,-2%
CCCc1nc(N2CCOCC2)c2sc(=S)n(-c3ccccc3)c2n1,-5%,10µM*,-12%,7%,2%,-4%
COc1ccc(/C=N/n2cncn2)cc1Cn1nc(C)c([N+](=O)[O-])c1C,-2%,x,-8%,4%,3%,x
SMILES,Tau fluor counter,ALDH1A1 block,Tau ThT inhib,JMJD2E inh,Tau FP inhib,HPGD block
Cn1c(Cn2nnc3ccccc32)nnc1SCC(=O)N1CCc2ccccc21,0%,28µM*,1%,-6%,-3%,-9%
CN(C)c1ccc(N=Nc2cccc3ccoc23)cc1,16µM*[quencher],8%[13.5 µM],1.4µM*,-8%,11%,-20%
CN1CCN(c2ccc(S(=O)(=O)N3CCCCC3)cc2NC(=O)c2ccc3ccccc3c2)CC1,-16%,-9%,-5%,-1%,-10%,u
CCc1nc(C)cn1S(=O)(=O)c1cc(C)c(OC)c(C)c1C,-10%,25µM*,-18%,3%,4%,-9%
CCOC(=O)c1c(/N=C/c2ccc(OC)cc2O)sc2c1CCN(C)C2,u,x,u,u,-11%,x
Cc1cc(NS(=O)(=O)c2ccc(NC(=O)Nc3ccc4c(c3)OCO4)cc2)no1,-27%,3%,-15%,-3%,14%,-22%
COc1ccc(Nc2cc(C(=O)NCc3ccccc3)c3ccccc3n2)c(OC)c1,7.9µM*[quencher],x,u,x,u,x
O=C(CSc1nc(-c2ccco2)cc(C(F)(F)F)n1)N1CCN(Cc2ccccc2)CC1,-8%,16µM*,u,-8%,5%,u
COc1cc(N=C2C(=O)N3c4c(cccc42)C(C)=CC3(C)C)cc(OC)c1,-17%,0.79µM*,u,-20%,-4%,-23%
N#CC(c1ccc(Cl)cc1)c1ccc(Cl)nn1 (stereo unspecified),-10%,6.3µM*,-18%,-1%,-6%,-18%
O=C(/C=C/c1ccccc1Cl)Nc1cccc(S(=O)(=O)NC2=NCCCCC2)c1,14µM*[quencher],-8%,1%,-15%,u,-7%
CC(C)NC(=S)N/N=C/c1ccc(N2CCOCC2)cc1,-16%,u,u,u,9%,u
CC1CCN(C(=O)c2cc3ccccc3c(=O)o2)CC1,1%,1%,2%,-1%,-2%,25µM*
COC(=O)c1ccc(C2=NOC(C)(c3sc(-c4ccccc4)nc3C)C2)cc1 (stereo unspecified),6%,x,4%,-16%,0%,x
NCCC[C@@H](CC(=O)N[C@@H]1CCCC[C@H]1C(=O)N[C@H](CC(=O)N[C@@H](CCC(=O)O)CC(=O)O)Cc1ccccc1)NC(=O)C[C@H](CO)NC(=O)[C@@H]1CNCC[C@H]1N,0%,-8%,-7%,-3%,2%,-6%
COc1cc(/C=N\Nc2nc(-c3ccc(C)cc3)c(NC(C)=O)s2)ccc1O,u,x,u,u,6%,x
COc1cc(C=O)c([N+](=O)[O-])cc1OC,u,11µM*,3.2µM*,262%,6.3µM*,-20%
